Experimental data from ChEMBL document CHEMBL1201862, “PubChem BioAssay data set” (2004).
The campaign covered roughly 360,000 compounds. About 25,000 (6.9%) were called active. Not shown: some 9% with an inconclusive outcome. The calls are words filed in the database; no cut-off is given here. Only a selection was taken, and actives are over-represented in it overall.

biological target: Luciferin 4-monooxygenase (Photinus pyralis) (UniProt P08659); assay: qHTS profiling assay for firefly luciferase inhibitor/activator using purified enzyme and Km concentrations of substrates (counterscreen for miR-21 project). [Related pubchem assays (depositor defined):AID2288, AID2289, AID2598, AID411]; assay type: functional
Sequence (P08659 whole entry): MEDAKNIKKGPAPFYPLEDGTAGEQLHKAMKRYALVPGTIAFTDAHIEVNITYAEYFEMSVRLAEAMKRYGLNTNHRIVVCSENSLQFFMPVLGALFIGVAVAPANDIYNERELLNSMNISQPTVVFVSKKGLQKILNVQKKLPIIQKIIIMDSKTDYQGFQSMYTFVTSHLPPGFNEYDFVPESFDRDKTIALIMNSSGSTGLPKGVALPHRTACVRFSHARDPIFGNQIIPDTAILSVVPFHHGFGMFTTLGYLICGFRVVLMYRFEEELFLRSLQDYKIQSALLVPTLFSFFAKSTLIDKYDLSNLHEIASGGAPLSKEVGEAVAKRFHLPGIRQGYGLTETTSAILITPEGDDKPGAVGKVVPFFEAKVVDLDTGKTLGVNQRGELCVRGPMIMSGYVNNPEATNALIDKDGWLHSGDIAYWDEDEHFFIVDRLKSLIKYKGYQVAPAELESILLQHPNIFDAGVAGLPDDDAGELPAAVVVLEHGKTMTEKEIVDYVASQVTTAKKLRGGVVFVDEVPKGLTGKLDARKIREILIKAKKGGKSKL

Row | Structure (SMILES) | Potency
1 | Cc1ccccc1N=C(S)N(CCCN1CCOCC1)Cc1cccnc1 | inactive
2 | O=C(O)c1cc(-c2ccc(F)cc2F)ccc1O | 15.1 µM (active)
3 | O=C(NC1CCCC1)c1cc(Cl)ccc1[N+](=O)[O-] | inactive
4 | Cn1c(NCCN2CCOCC2)nc2c1c(=O)n(Cc1cccc(Cl)c1)c(=O)n2C | inactive
